In all, about 1,600 compounds went through this assay and about 990 (62%) were called active. Inconclusive results (about 30%) are left out. The call rests on the fitted dose curve; in most records, active means well fitted inhibition curve with a large enough effect; inconclusive means small, poorly fitted or top-dose-only effect; inactive means no such curve, though single readings can be large or run the other way. The set was probably picked from earlier hits. The sample as a whole holds a higher share of actives than the screen did.
Potency means the concentration at half of the fitted maximal effect.

The nature of the assay: qHTS for Inhibitors of TGF-b: Confirmation of Cherry Picks. Further: nearly all actives have a fitted effect of over 65% in size. The following applies: HepG2 CAGA-GFP TGF-b reporter, GFP fluorescence, 18 h; cells stimulated with TGF-beta, 500 pg/mL. An excerpt:
TGF-b is a main component in the TGF-b signaling pathway which plays diverse roles in cellular and development pathways. TGF-b is mediated through transcription factors called "Smads". Although the Smad-dependent pathway is the primary canonical TGF-b signaling mode, TGF-b1 can also activate alternative signaling pathways, including those involving MAPK (ERK, JNK and p38). This interaction may mediate or enhance Smad-dependent responses, or can exert Smad-independent effects. The complexity of this signaling cascade allows the TGF-b superfamily to perform unique, overlapping or redundant functions. We believe that targeting the TGF-beta pathway at the Smad-transcription factor level may eliminate the consequences of disrupting the entire pathway and offer specificity without affecting other signaling pathways. Smad3 is the primary transducer of TGF-b's signals and Smad3 regulates many functions attributed to TGF-b signaling. We hypothesize that Smad3 inhibitors will selectively eliminate Smad3-specific TGF-beta signals without undesired off-target effects. We aim to identify Smad3-small molecule antagonists using a quantitative high throughput screening (qHTS) approach. In this assay, hits identified from the primary screen were re-tested. MH087449NIH Chemical Genomics Center [NCGC] NIH Molecular Libraries Probe Centers Network [MLPCN] MLPCN Grant: MH087449 Assay Submitter (PI): Sushil Rane, National Institute of Diabetes and Kidney Diseases
Suspensions of trypsinized HEPG2 CAGA-GFP cells were dispensed into white, tissue culture-treated, solid 1536-well plates at 5uL/well (1000 cells/well final concentration) in DMEM medium supplemented with 1% FBS. Plates were incubated at 37 degrees C for 2 hours, after which 23 nL of compounds or DMSO were delivered to each well using a pin tool. One uL of recombinant TGF-beta in DMEM (1% FBS) was then dispensed (500 pg/mL final concentration), and plates were incubated at 37 degrees C for 18 hours. The plates were measured on an Acumen eX3 Explorer plate reader for GFP fluorescence (ex488/em500-530). GFP values were calculated by determining the mean GFP fluorescence of individual cells, and compiling these values for each well to determine a total well GFP signal. The %Activity was determined from the corrected fluorescence values. A titration of the known TGF-B inhibitor SB431542 was included to monitor plate performance, while unstimulated HEPG2 (-TGF-B) control wells were used to normalize %Activity of identified inhibitors; unstimulated wells corresponded to 100%Activity (full inhibition), while stimulated cell controls (+DMSO) were used to normalize 0%Activity (no inhibition). Concentration-response curves were fitted to the signals arising from the resulting fluorescence. The concentration-effect curves were then classified based on curve quality (r2), response magnitude and degree of measured activity, and compounds were subsequently categorized based on their curve class.
On to `CC[C@H]1CN2CCc3cc(OC)c(OC)cc3[C@@H]2C[C@@H]1C[C@H]1NCCc2cc(OC)c(OC)cc21`, for which the Potency is 0.0231 µM (active). As for `CN(C(=O)c1cccc(NC(=O)Cc2cccc([N+](=O)[O-])c2)c1)C1CCCCC1`, the figure is 13 µM (active); as for `COC(=O)C1=C(c2cc3ccccc3o2)C[C@@H]2CC[C@H]1N2C(=O)NC1CCCCC1`, 20.6 µM (active). As for `CCC(C)(O)C(=O)OC1C(=O)OC2CC3C(C)=CC(=O)C(O)C3(C)C3C4(O)OCC23C1C(C)C4O` (stereo not given), the figure is 0.291 µM (active); as for `O=Cc1cn(Cc2ccc(F)cc2Cl)c2ccccc12`, 9.2 µM (active).

For the origin of these results see PubChem BioAssay AID720534 (National Center for Advancing Translational Sciences (NCATS), 2013).
